PubChem BioAssay (NCATS)
Results filed as inconclusive are left out. Calls of active or inactive are those of the source. Calls come from the whole dose curve; as a rule, active = well fitted inhibition curve with a large enough effect; inconclusive = small, poorly fitted or top-dose-only effect; inactive = flat fitted curve, though single readings scatter.

Experiments:
Assay in all cases: qHTS profiling for inhibitors of Plasmodium falciparum proliferation (AID 504749); note: nearly all actives have a fitted effect of over 60% in size
Conditions in all cases: P. falciparum in erythrocytes, SYBR Green DNA, 72 h; series mostly up to 28.7 µM
AS120 = system: AS120
In short: (§1)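 Three-day growth assay of blood-stage parasites in erythrocytes (0.3% parasitemia, 2.5% hematocrit) at 37 C, 5% CO2, quantified by SYBR Green DNA staining after overnight detergent lysis.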

ATS189 = system: ATS189
In short: as §1

ATS95 = system: ATS95
In short: as §1

CP185 = system: CP185
In short: as §1

CP191 = system: CP191
In short: as §1

CP194 = system: CP194
In short: as §1

CP203 = system: CP203
In short: as §1

CP238 = system: CP238
In short: as §1

CP247 = system: CP247
In short: as §1

CP265 = system: CP265
In short: as §1

CP268 = system: CP268
In short: as §1

CP286 = system: CP286
In short: as §1

CP305 = system: CP305
In short: as §1

CP335 = system: CP335
In short: as §1

DIV30 = system: DIV30
In short: as §1

ECU = system: ECU
In short: as §1

PAD = system: PAD
In short: as §1

PC26 = system: PC26
In short: as §1

TAB109 = system: TAB109
In short: as §1

TAB113 = system: TAB113
In short: as §1

Measured: Potency

COC(=O)[C@@H]1[C@@H]2C[C@H]3c4[nH]c5ccccc5c4CCN3C[C@@H]2CC[C@@H]1O
inactive: all assays above

C[C@@H](C(=O)O)c1ccc(-c2ccccc2)c(F)c1
inactive: all assays above
